Source: PubChem BioAssay AID431 (Sanford-Burnham Center for Chemical Genomics, 2006)
The campaign covered roughly 63,000 compounds. About 1,100 (1.7%) were called active. This is one part of a sample in which actives are shown more often than they occur.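 The calls were made as follows: active = compounds whose percent cytotoxicity in the single-dose primary screen, scaled between solvent and toxic-drug controls, exceeds 50; inactive = the rest.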 Potency and affinity values are given separately.

Assay: cytotoxicity in KRAS-transformed pancreatic duct cells, primary screen, cell-based, fluorescence, HTS (AID 431);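 also: 0% = DMSO solvent wells and 100% = doxorubicin-treated wells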
Conditions: HPDE-C7K KRASV12 cells, Alamar Blue viability, 48 h; at 10 µM; stronger effect = higher value
In the case of `Nc1c(C(=O)NC2CCCCC2)c2nc3ccccc3nc2n1/N=C/c1ccco1`, the cytotoxicity is reported as 4.7% (inactive). With `c1ccc2c(c1)[nH]c1c(N3CCC4(CC3)OCCO4)ncnc12` the cytotoxicity was 23.3% (inactive). With `Cc1c(-c2ccccc2)c(P(=O)(N2CCOCC2)N2CCOCC2)c2ccccn12` the cytotoxicity was -4.4% (inactive). With `COc1ccc(-c2nc(CS(=O)CC(=O)NCc3ccco3)c(C)o2)cc1OC` (stereo not drawn) the cytotoxicity was 1.1% (inactive). With `CC(C)N1CC=C2C(C#N)=C(N)C(C#N)(C#N)C(c3ccccc3)C2C1` (stereo not drawn) the cytotoxicity was 27.9% (inactive). In the case of `CN1C(=O)/C(=C2/C=CC=CN2C)OC1=S`, the cytotoxicity is reported as -24.5% (inactive). With `CCSC1=C(C#N)C(c2cccs2)C(C(=O)OC)=C(C)N1` (stereo not drawn) the cytotoxicity was 15.4% (inactive). For `Cc1ccccc1CS(=O)(=O)CCC(=O)N1CCN(c2ccc(N3CCOCC3)nn2)CC1`, the cytotoxicity was 3.2% (inactive). In the case of `COC(=O)c1ccccc1NC(=O)NCC1CCCO1` (stereo not drawn), the cytotoxicity is reported as 8.4% (inactive). In the case of `COc1cc2c(cc1NC(=O)CCCN1C(=O)CCC1=O)oc1ccccc12`, the cytotoxicity is reported as 15.2% (inactive). For `CC(Oc1ccc(Cl)cc1Cl)c1nc(-c2ccccn2)no1` (stereo not drawn), the cytotoxicity was 23.6% (inactive). With `O=C1NCC2=C1C(c1ccc(Br)cc1)Nc1ccccc1N2` (stereo not drawn) the cytotoxicity was -0.1% (inactive). For `CCOc1cc2nc(-c3ccc(OC)c(OC)c3)nc(N3CCOCC3)c2cc1OC`, the cytotoxicity was 74.8% (active). With `COc1ccc(C2c3c(-c4cc(Cl)c(C)cc4O)n[nH]c3C(=O)N2Cc2cccnc2)cc1OC` (stereo not drawn) the cytotoxicity was 14.2% (inactive). For `O=C(O)CCC(=O)Nc1ccc(C(=O)OC2CCCCC2)cc1`, the cytotoxicity was -16.9% (inactive). For `Cn1c(CNC(=O)Cc2ccc3c(c2)OCO3)nnc1SCc1ccccc1`, the cytotoxicity was -39.1% (inactive). With `Clc1ccc(-n2nnnc2Sc2ncnc3sccc23)cc1` the cytotoxicity was -6.3% (inactive). With `CCCCc1ccc(NC(=O)OC)cc1` the cytotoxicity was -10.3% (inactive). For `Cc1ccc(C(=O)Nc2ncc(Cc3ccc(F)cc3)s2)o1`, the cytotoxicity was 61.5% (active). For `COc1ccc(C(=O)CSc2nnc(-c3cc4ccccc4cc3O)n2Cc2ccco2)cc1`, the cytotoxicity was 66.1% (active). In the case of `CCN(CC)c1ccc(NC(=O)c2cccc(OC)c2)c(C)c1`, the cytotoxicity is reported as 55.4% (active). For `COCCCN1C(=O)c2[nH]nc(-c3cc(C)cc(C)c3O)c2C1c1ccc(O)c(OC)c1` (stereo not drawn), the cytotoxicity was 12% (inactive). In the case of `COc1ccccc1-c1cc(C(F)(F)F)nc(N2CCOCC2)n1`, the cytotoxicity is reported as -4.5% (inactive). In the case of `COC(=O)C(C)NS(=O)(=O)c1ccc(NC(C)=O)cc1` (stereo not drawn), the cytotoxicity is reported as -26.3% (inactive). For `CCn1c(Cc2ccccc2)nnc1SCC(=O)Nc1nc2ccccc2s1`, the cytotoxicity was 8.8% (inactive). With `CCN(CC(=O)NC1CCCCC1)S(=O)(=O)c1ccc(Cl)cc1` the cytotoxicity was -13.6% (inactive). For `Cc1nnc(NC(=O)Nc2cccc(Cl)c2)s1`, the cytotoxicity was 12.5% (inactive). In the case of `COC(=O)c1[nH]c(C)c(/C(O)=C2\C(=O)C(=O)N(CCN(C)C)C2c2cc(OC)ccc2OC)c1C` (stereo not drawn), the cytotoxicity is reported as -7.9% (inactive).
